# Screening results as filed in PubChem.
# Shown are actives, neighbours in structure and some others; about 3% of the full set was active somewhere.
# SARS PLpro yeast = qHTS of Yeast-based Assay for SARS-CoV PLP; S. cerevisiae expressing SARS-CoV PLpro, growth rescue; Potency, µM (doses to about 32.9 µM), without a hit: top-dose activity, positive = growth rescue, most hits filed as activators; 330,000 tested, 0.19% active; calls by dose curve; note: 0% is about no effect; nearly all actives have a fitted effect of over 55% in size
# Sm TGR inh = qHTS Assay for the Inhibitors of Schistosoma Mansoni Peroxiredoxins | Potency, µM (top dose mostly 114 µM), for inactives: at the highest dose activity change, negative = inhibition, most hits filed as inhibitors | 360,000 tested, 3% active | purified TGR, DTNB reduction, TNB absorbance 405 nm | Schistosoma mansoni thioredoxin glutathione reductase (TGR), Q962Y6 | AID 485364, 2010; active = well fitted inhibition curve with a large enough effect; inconclusive = small, poorly fitted or top-dose-only effect; inactive = no such curve, though single readings can be large or run the other way; note: % is set by controls: 0 for no effect and ±100 for the full control effect; nearly all actives have a fitted effect of over 60% in size
#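 First, TGR (20 nM dispensed) and NADPH were mixed with compound. Second, a 15 min room-temperature incubation followed. Third, further NADPH and then DTNB were added to start the reaction. Finally, TNB absorbance was monitored kinetically.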
# Starred values were filed as active, the others as inactive; ? = inconclusive; · = not tested or not shown; ! = a repeat was not active; [ ] = remark or other dose. Potency is the fitted concentration of half-maximal effect.
SMILES,SARS PLpro yeast,Sm TGR inh
NC(=O)C1CCCN(C(=O)c2ccc(Cl)cc2)C1 (centres undefined),1%,-3%
Clc1cccc(Nc2ncnc3c2nc2n3CCCCC2)c1,·,2%
CN1C2CCC1/C(=C/c1ccccn1)C(=O)/C2=C\c1ccccn1,-81%,-25%
Cc1sc(NC(=S)NC(=O)c2ccco2)c(C#N)c1C,-2%,4µM*
OCC1(CC2CCCCO2)CCN(Cc2ccccc2-c2ccco2)CC1 (centres undefined),-1%,?
CC(=O)C1=C(C)OC(N)=C(C#N)C1c1cc2cccc(C)c2nc1Cl (centres undefined),-2%,?
CCOc1ccccc1NC(=O)Cn1c(=O)n(CC(=O)NCc2ccccc2Cl)c(=O)c2sccc21,·,7%
CC1(C)CC(=O)C2=C(C1)OC(N)=C(C#N)C21CCC2(CC1)OCCO2,·,22µM*
CCc1ccc(N2C(=O)CC(c3cc(OC)ccc3OC)C3=C2COC3=O)cc1 (centres undefined),·,2%
COc1cccc(CN2CCNC(=O)C2CC(=O)NC2CCCCC2)c1OC (centres undefined),-2%,45µM*
O=C(Nc1ccc(CN2CCOCC2)cc1)c1ccco1,-2%,1%
CN(Cc1ccco1)C(=O)c1ccc(OC2CCN(Cc3ccccn3)CC2)cc1,-5%,?
N#Cc1ccc(NC(=O)C2Cc3ccccc3CN2S(=O)(=O)c2ccc(F)cc2)cc1 (centres undefined),·,12%
Cc1ccc(-n2nc(C)c3c(C)c(CCC(=O)NCc4ccccc4Cl)c(C)nc32)cc1,·,-2%
Cc1ccc(CN2CCNC(=O)C2CC(=O)N(Cc2c(C)nn(C)c2C)C2CC2)o1 (centres undefined),0%,32µM*
O=C(NCc1ccco1)C(c1ccccc1)N(Cc1ccccc1)C(=O)Cn1nnc2ccccc21 (centres undefined),-4%,-4%
O=C1C2C3C=CC(C3=C3CCCCC3)C2C(=O)N1c1ccccc1 (centres undefined),-27%,16µM*
O=[N+]([O-])c1cc(-c2nc(-c3cccnc3)no2)ccc1NCc1ccccc1,·,-2%
Nc1c(C(=O)NCCc2ccccc2)c2nc3ccccc3nc2n1CCN1CCOCC1,-21%,-14%
O=C(NCCCN1CCN(c2ccc(F)cc2)CC1)c1cc2c(Cl)nc3ccccc3c2s1,·,-1%
CN(C)S(=O)(=O)c1cccc(NC(=S)Nc2cc(Cl)cc(Cl)c2)c1,-14%,?
Fc1ccc(C2=NN(c3ccccc3)C(c3ccco3)C2)cc1 (centres undefined),-2%,0%
O=C(c1ccc(CS(=O)(=O)c2ccc(Br)cc2)o1)N1CCCC1,4%,0%
O=C(NCc1ccco1)c1ccc(C(=O)NCc2ccco2)s1,-7%,?
Cc1csc2nc(COc3ccc(NC(=O)c4ccccc4F)cc3)cc(=O)n12,·,8%
SMILES,SARS PLpro yeast,Sm TGR inh
Cc1ccc(CN(Cc2cccn2-c2nnc(N3CCCC3=O)s2)C(=O)Nc2cc(C)cc(C)c2)cc1,·,5%
Cc1ccc(CNC(=O)CSc2nc(=O)n(Cc3ccco3)c3c2CCC3)cc1,·,40µM*
O=C(CF)NC(NC(=S)Nc1cccc([N+](=O)[O-])c1)C(Cl)(Cl)Cl (centres undefined),-2%,?
C1CN(CC2CCN(c3nc4nonc4nc3N3CCSCC3)CC2)CCO1,0%,28µM*
CN(C)S(=O)(=O)c1cccc(NC(=O)COC(=O)c2ccc([N+](=O)[O-])o2)c1,?,32µM*
CSc1ccccc1OCc1cc(C(=O)N(C)Cc2ccc3nsnc3c2)no1,-2%,0%
Cc1ccc2nc(SCC(=O)NCc3ccco3)c(C#N)cc2c1,12%,?
CCn1c(C(=O)NCc2ccccc2Br)cc2oc3ccccc3c21,·,-9%
Cc1cc(NC(=O)c2ccco2)ccc1NC(=O)c1ccco1,-43%,-1%
Cc1nn2c(N3CCCC3)c3c(nc2c1-c1ccccc1)CCC3,0%,11µM*
O=C(/C=C/c1ccco1)Nc1ccc2nn(-c3ccccc3)nc2c1,-24%,32µM*
O=C(CN1C(=O)COc2ccc(S(=O)(=O)N3CCCCCC3)cc21)N1CCN(c2ccc(F)cc2)CC1,·,-1%
O=C(Nc1ccc2nsnc2c1)N1CCCCCC1,12%,-2%
COc1cc(NC(=S)NCc2cccnc2)cc(OC)c1,14%,?
COc1ccccc1C1C(C(N)=O)=C(C)Nc2nc(SCc3ccccc3F)nn21 (centres undefined),·,-3%
COC(=O)c1ccc(NC(=O)C2C3C=CC(O3)C2C(=O)O)cc1 (centres undefined),-30%,?
COc1ccc(C2C=C(c3ccccc3)Nc3nc(NC(=O)c4ccc(C)cc4)nn32)cc1 (centres undefined),·,-6%
Cc1oc(-c2ccccc2Cl)nc1CS(=O)(=O)CC(=O)NCc1ccc(F)cc1,·,45µM*
CCN1CCN(Cc2cc(C(C)(C)C)c(O)c(C(C)(C)C)c2)CC1,-15%,2.8µM*
CCOc1ccc(NC(=O)c2ccc(N)cc2)cc1,-42%,-16%
O=C(O)CCN1C(=O)c2ccncc2C1=O,-7%,8%
O=C(NCc1ccco1)C(c1ccncc1)N(CCC1=CCCCC1)C(=O)Cn1nnc2ccccc21 (centres undefined),3%,45µM*
CCc1ccc(-c2cc(C)no2)cc1S(=O)(=O)N1CCN(C(=O)c2ccco2)CC1,-2%,45µM*
CC(=O)N(C1CC(C)C(C#N)(C#N)C1(C#N)C#N)N(C)C (centres undefined),0%,·
CCN(CC)NC(=O)Nc1ccccc1,0%,13%
SMILES,SARS PLpro yeast,Sm TGR inh
Cc1ccc(-n2nc(C)c3c(=O)[nH]c(C(F)(F)F)nc32)cc1,13%,0%
COC(=O)c1cc(Nc2nc3ccccc3nc2NS(=O)(=O)c2ccc(C)cc2)ccc1Cl,·,8%
CCCC(=O)NC(=S)Nc1ccccc1C(=O)OC,9%,-32%
CC(=O)c1sc(NC(=O)c2ccccc2F)nc1-c1ccccc1,-4%,-1%
CCOC(=O)CNC(=O)c1cc2c(=O)n(CC)c3ccccc3c2s1,·,0%
CC(C)Cn1c(=O)c2ccccc2n2c(CCC(=O)Nc3ccc(F)c(F)c3)nnc12,·,2%
Clc1ccc(CCNCc2ccncc2)c(Cl)c1,-1%,28µM*
Nc1nc2c(s1)CCc1c-2cnn1-c1ccccc1,-31%,2.8µM*
Cc1ccc2c(C(=O)CN3CCCCC3CCO)c(C)[nH]c2c1 (centres undefined),-3%,?
CCn1c(=O)oc2cc(NC(=O)CCl)ccc21,2%,40µM*
O=C(O)c1ccc2c(c1)C(=O)N([C@H](Cc1c[nH]c3ccccc13)C(=O)O)C2=O,1%,-4%
Cc1ccc(-n2nc(CO)c(C(=O)NCc3ccccn3)n2)cc1,·,6%
O=C(N/N=C\c1cc(Br)c(Br)o1)c1cncc(Br)c1,-14%,0%
COc1ccc(CCNC(=O)CCc2c(C)c3ccc(O)c(C)c3oc2=O)cc1,·,2%
COc1ccc2c(c1)CCc1c(C(=O)Nc3c(C)nn(Cc4ccccc4)c3C)noc1-2,-4%,89µM*!
CC(=O)c1ccccc1Oc1nc(CN2CCOCC2)nc2scc(-c3cccs3)c12,2%,45µM*
COc1cc2c(cc1OC)C(c1ccc(Cl)cc1)N(c1cccc(C#N)c1)C(=O)C2 (centres undefined),·,5%
O=[N+]([O-])c1ccc(/C=C/C2=NN(c3ccccc3)C(c3ccco3)C2)o1 (centres undefined),-8%,40µM*
